Results from the supplement of paper PMC12067093, “Discovery and optimisation of a covalent ligand for TRIM25 and its application to targeted protein ubiquitination” (Chemical Science, 2025).
About 21,000 targets were measured; listed, in parts, are those with the largest changes and a random draw of the rest.

Each target was assayed with Cc1cc(ccc1-c1ccccc1)C(=O)N1CCCN(CC1)C(=O)CCl [compound 10] (assay: probe-labelled cysteine peptide fold change vs DMSO (competition) (log2 fold change); higher = less target engagement (more negative = stronger competition)). Details: 10 µM; THP-1; incubation time: 4 h.
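Note: competitive profiling in live THP-1 cells: cysteine peptides tagged with an iodoacetamide desthiobiotin (IA-DTB) probe, intensity after compound treatment relative to DMSO-treated cells.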

UniProt P17931, sequence (P17931 whole entry): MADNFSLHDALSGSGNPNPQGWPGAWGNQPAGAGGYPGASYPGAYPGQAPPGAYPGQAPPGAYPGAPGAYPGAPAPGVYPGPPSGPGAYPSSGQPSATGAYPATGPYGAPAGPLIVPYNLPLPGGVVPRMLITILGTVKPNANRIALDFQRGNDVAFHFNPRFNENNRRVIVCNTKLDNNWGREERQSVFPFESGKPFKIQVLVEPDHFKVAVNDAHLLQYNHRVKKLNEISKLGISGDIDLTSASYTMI
UniProt Q9BTC8, sequence (Q9BTC8 whole entry, looked up): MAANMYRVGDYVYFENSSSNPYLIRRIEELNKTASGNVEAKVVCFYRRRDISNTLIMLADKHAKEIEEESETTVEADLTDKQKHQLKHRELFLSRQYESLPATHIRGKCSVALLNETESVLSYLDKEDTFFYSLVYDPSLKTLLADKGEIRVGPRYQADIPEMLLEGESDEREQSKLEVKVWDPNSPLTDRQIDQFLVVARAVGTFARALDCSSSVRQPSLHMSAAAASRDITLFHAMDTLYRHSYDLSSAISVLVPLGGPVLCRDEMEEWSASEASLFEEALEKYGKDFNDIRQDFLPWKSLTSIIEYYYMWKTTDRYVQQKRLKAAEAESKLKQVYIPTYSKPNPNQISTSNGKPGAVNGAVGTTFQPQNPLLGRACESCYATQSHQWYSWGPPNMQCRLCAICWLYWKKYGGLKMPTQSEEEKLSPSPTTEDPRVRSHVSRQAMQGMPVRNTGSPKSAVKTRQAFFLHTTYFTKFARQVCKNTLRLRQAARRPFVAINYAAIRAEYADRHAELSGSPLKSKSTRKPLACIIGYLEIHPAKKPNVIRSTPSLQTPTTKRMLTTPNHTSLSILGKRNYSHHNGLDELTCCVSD
UniProt Q92918, sequence (Q92918 whole entry, looked up): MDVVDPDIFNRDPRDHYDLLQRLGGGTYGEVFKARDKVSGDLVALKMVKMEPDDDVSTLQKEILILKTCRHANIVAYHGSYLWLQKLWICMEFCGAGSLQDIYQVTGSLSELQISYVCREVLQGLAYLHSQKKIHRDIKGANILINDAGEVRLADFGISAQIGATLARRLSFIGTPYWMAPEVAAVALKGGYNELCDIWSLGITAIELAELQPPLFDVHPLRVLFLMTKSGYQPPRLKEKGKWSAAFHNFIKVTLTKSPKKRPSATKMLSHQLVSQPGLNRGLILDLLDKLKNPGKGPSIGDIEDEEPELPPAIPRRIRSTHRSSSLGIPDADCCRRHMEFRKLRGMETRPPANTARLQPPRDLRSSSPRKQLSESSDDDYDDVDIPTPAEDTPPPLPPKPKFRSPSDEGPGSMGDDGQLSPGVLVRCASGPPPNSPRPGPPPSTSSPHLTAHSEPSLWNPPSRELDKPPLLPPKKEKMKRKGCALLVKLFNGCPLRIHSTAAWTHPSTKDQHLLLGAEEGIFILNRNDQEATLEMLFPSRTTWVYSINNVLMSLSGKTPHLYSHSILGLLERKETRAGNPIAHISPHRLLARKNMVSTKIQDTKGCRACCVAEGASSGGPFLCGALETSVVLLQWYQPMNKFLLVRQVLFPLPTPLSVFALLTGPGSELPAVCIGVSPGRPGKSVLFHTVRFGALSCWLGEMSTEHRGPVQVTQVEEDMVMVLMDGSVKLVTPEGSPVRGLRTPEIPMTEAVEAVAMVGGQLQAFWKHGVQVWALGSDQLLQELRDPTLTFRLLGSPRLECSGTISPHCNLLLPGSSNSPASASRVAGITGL
UniProt Q9BQG0, sequence (Q9BQG0 whole entry, looked up): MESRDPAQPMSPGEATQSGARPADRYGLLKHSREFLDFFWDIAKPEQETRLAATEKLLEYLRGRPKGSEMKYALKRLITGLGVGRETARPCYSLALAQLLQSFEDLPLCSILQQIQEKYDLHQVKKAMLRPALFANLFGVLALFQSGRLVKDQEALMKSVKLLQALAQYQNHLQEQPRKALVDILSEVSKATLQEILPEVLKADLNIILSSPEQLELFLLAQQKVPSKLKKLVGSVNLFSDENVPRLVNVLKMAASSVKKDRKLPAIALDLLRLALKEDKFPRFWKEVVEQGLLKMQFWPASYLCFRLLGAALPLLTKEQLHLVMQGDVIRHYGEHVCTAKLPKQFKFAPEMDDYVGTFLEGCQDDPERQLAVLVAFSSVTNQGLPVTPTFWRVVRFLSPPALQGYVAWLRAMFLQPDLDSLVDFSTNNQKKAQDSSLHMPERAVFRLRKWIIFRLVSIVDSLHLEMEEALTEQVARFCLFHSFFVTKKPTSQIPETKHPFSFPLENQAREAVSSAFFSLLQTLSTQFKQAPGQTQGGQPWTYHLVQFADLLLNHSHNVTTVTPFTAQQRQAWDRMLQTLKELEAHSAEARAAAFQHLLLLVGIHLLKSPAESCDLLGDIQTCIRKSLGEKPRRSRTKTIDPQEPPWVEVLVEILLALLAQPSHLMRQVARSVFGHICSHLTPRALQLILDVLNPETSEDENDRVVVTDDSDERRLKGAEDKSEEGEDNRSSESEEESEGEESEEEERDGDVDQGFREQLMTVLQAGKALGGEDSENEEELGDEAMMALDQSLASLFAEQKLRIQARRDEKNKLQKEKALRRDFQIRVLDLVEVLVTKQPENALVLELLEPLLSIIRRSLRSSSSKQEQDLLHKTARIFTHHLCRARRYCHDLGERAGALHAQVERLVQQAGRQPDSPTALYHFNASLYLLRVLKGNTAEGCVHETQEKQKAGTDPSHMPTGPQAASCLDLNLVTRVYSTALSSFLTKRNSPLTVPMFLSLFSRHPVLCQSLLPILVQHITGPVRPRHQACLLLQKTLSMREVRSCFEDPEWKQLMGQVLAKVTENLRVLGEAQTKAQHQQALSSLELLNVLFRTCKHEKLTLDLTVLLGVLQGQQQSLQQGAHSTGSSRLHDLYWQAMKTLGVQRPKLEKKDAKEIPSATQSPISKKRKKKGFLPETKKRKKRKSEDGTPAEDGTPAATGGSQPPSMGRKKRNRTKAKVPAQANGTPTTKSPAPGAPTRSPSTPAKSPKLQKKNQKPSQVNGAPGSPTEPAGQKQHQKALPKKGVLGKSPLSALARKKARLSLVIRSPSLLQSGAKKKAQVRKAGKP

Going from “MTA3_Q9BTC8_109_CSVALLNETESVLSYLDK (UniProt Q9BTC8)” to “MYADM_Q96S97_279_SRDVSCSR (UniProt Q96S97)”, the “probe-labelled cysteine peptide fold change” value rises from 0.791 to 1.07.

Compared with “MADD_Q8WXG6_1489_LINMTYCPK (UniProt Q8WXG6)”, “MYCBP2_O75592_3241_DTICELCGESHPYPVTYHMR (UniProt O75592)” is higher in “probe-labelled cysteine peptide fold change” value: -0.139 for the first, -0.0846 for the second.

Compared with “MGAT2_Q10469_386_KTCRPSTQSAQIESLLNNNK (UniProt Q10469)”, “MACF1_Q9UPN3_3109_EIACGAQSEPFPCMTPRPEGLHYQESDGK (UniProt Q9UPN3)” is lower in “probe-labelled cysteine peptide fold change” value: -0.194 for the first, -0.348 for the second.

First: LY75_O60449-2_1697_NQCTDHGADMISIHNEEENAFILDTLK (UniProt O60449)
Second: MED13_Q9UHV7_681_NQCLSAIASDAEQEPK (UniProt Q9UHV7)
The “probe-labelled cysteine peptide fold change” value of the first is lower: -0.0829 for the first, 0.327 for the second.

First: MCM2_P49736_406_DAILLADLVDSCK (UniProt P49736)
UniProt P49736, sequence (P49736 whole entry, looked up): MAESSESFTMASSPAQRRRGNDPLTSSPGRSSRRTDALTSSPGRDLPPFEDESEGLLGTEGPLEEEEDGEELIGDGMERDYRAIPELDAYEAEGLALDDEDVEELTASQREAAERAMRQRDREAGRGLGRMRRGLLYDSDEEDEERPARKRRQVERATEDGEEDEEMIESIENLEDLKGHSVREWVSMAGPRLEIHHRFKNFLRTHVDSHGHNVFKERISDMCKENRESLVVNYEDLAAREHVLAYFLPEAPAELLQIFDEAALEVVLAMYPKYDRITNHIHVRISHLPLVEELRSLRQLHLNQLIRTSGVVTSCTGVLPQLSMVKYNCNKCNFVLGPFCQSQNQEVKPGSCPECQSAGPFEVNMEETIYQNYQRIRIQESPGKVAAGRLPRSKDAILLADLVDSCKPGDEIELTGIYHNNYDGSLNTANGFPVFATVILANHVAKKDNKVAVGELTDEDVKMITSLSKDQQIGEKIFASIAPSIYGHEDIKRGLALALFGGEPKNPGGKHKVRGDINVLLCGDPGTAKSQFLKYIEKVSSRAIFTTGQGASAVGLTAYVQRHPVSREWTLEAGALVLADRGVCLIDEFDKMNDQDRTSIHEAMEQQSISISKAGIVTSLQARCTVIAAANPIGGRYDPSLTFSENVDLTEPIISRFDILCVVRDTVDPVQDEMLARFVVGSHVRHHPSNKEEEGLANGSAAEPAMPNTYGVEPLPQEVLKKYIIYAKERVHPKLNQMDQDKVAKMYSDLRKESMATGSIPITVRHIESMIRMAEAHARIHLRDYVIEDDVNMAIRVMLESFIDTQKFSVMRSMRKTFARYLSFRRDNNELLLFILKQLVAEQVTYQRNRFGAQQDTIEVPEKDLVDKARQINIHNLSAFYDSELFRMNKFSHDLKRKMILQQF
Second: MYD88_Q99836_168_FDAFICYCPSDIQFVQEMIR (UniProt Q99836)
UniProt Q99836, sequence (Q99836 whole entry, looked up): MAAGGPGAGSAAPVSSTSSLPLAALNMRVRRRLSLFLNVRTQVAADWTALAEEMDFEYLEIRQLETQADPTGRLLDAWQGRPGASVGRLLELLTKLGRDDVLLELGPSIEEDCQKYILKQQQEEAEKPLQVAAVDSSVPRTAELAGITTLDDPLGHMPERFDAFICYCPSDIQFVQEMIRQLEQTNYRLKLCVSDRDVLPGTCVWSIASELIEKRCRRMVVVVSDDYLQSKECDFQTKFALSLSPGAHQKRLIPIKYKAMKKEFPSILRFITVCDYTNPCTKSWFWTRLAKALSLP
The “probe-labelled cysteine peptide fold change” value of the first is lower: -0.0605 for the first, 0.412 for the second.

Going from “MYBBP1A_Q9BQG0_890_RYCHDLGER (UniProt Q9BQG0)” to “LRR1_Q96L50_5_LHCEVEVISR (UniProt Q96L50)”, the “probe-labelled cysteine peptide fold change” value falls from 0.104 to -0.12.

Compared with “MTHFD1_P11586_236_GEWIKPGAIVIDCGINYVPDDK (UniProt P11586)”, “LGALS3_P17931_173_VIVCNTK (UniProt P17931)” is lower in “probe-labelled cysteine peptide fold change” value: 0.183 for the first, 0.0884 for the second.

First: LILRB4_Q8NHJ6_330_SSPAADVQGENFCAAVK (UniProt Q8NHJ6)
UniProt Q8NHJ6, sequence (Q8NHJ6 whole entry, looked up): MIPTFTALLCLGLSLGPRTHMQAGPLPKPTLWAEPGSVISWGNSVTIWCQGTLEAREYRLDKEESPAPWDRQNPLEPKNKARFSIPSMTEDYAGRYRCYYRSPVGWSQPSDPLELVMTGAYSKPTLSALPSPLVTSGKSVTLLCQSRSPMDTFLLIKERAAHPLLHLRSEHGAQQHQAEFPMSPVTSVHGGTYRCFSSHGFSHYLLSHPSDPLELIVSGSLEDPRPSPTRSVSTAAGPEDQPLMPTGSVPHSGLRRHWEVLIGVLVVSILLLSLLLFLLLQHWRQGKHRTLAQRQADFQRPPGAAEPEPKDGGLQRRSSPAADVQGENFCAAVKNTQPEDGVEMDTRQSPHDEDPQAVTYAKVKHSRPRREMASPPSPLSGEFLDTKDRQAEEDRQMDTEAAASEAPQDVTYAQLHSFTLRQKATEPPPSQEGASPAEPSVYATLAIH
Second: MAPK9_P45984_177_TACTNFMMTPYVVTR (UniProt P45984)
The “probe-labelled cysteine peptide fold change” value of the first is higher: -0.385 for the first, -0.494 for the second.

First: MIS18A_Q9NYP9_85_AQLEEEAAAAEERPLVFLCSGCR (UniProt Q9NYP9)
Second: MCMBP_Q9BTE3_249_VYEDWDCFK (UniProt Q9BTE3)
The “probe-labelled cysteine peptide fold change” value of the first is higher: 0.00435 for the first, -0.042 for the second.

First: MGAT2_Q10469_378_IFHAGDCGMHHK (UniProt Q10469)
Second: MTCH2_Q9Y6C9_49_QVCQLPGLFSYAQHIASIDGR (UniProt Q9Y6C9)
UniProt Q9Y6C9, sequence (Q9Y6C9 whole entry, looked up): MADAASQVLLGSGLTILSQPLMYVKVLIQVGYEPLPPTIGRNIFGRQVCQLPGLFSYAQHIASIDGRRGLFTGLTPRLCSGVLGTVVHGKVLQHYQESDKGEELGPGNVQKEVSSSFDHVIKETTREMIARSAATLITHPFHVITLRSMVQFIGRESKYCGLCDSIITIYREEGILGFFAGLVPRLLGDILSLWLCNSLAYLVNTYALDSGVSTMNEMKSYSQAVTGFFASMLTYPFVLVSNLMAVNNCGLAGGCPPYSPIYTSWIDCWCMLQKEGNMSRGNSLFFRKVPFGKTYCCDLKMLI
The “probe-labelled cysteine peptide fold change” value of the first is lower: -0.125 for the first, -0.0446 for the second.

Going from “MTRR_Q9UBK8_64_AIAEEICEQAVVHGFSADLHCISESDKYDLK (UniProt Q9UBK8)” to “MTREX_P42285_430_KMVEEVFSNAIDCLSDEDK (UniProt P42285)”, the “probe-labelled cysteine peptide fold change” value falls from -0.113 to -0.306.

Compared with “MACF1_Q9UPN3_5309_DCDVQGLEHDMEEINAR (UniProt Q9UPN3)”, “MRPS18A_Q9NVS2_186_DNVCYSR (UniProt Q9NVS2)” is lower in “probe-labelled cysteine peptide fold change” value: 0.0885 for the first, -0.0735 for the second.

Going from “MMADHC_Q9H3L0_261+262_HLGFSVDDLGCCK (UniProt Q9H3L0)” to “MMP14_P50281_574_RLLYCQR (UniProt P50281)”, the “probe-labelled cysteine peptide fold change” value rises from -0.412 to -0.276.

Going from “MAP2K2_P36507_384_SEVEEVDFAGWLCK (UniProt P36507)” to “MRC2_Q9UBG0_201_YDNQWFHGCTSTGR (UniProt Q9UBG0)”, the “probe-labelled cysteine peptide fold change” value falls from 0.0856 to -2.14.

Compared with “M6PR_P20645_145_AVVMISCNR (UniProt P20645)”, “LIMS1_P48059_240+252_GLAYCETHYNQLFGDVCFHCNR (UniProt P48059)” is higher in “probe-labelled cysteine peptide fold change” value: -0.268 for the first, 0.0277 for the second.

First: MYH9_P35579_789_ITDVIIGFQACCR (UniProt P35579)
Second: MMS19_Q96T76_331_REVFQTASERVEAEGLAALHSLTACLSR (UniProt Q96T76)
The “probe-labelled cysteine peptide fold change” value of the first is higher: -0.109 for the first, -0.452 for the second.

Compared with “MYH9_P35579_671_CIIPNHEKK (UniProt P35579)”, “MUT_P22033_560_CTVGEITDALK (UniProt P22033)” is higher in “probe-labelled cysteine peptide fold change” value: -0.188 for the first, 0.0307 for the second.

Going from “MTMR14_Q8NCE2_131_FVCPVILFK (UniProt Q8NCE2)” to “MRPL53_Q96EL3_21_VQFCPFEK (UniProt Q96EL3)”, the “probe-labelled cysteine peptide fold change” value rises from -0.00849 to 0.0106.

In the case of “MAP4K1_Q92918_335_SSSLGIPDADCCR (UniProt Q92918)”, the “probe-labelled cysteine peptide fold change” value is reported as -0.294.
